Measured values: publication PMC4336329 (PLoS ONE, 2015)
About 14,000 (4.5%) of roughly 310,000 compounds showed an effect of 50% or more. Effects have a minus sign here. Shown is part of a subset that was picked to be rich in strong results.

target: human ether-à-go-go-related gene (hERG) potassium channel (human, UniProt Q12809); experiment: primary screen, population patch clamp on CHO cells stably expressing hERG; higher = less effect of the substance
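Further: peak tail current of the secondary pulse compared with the same well before compound.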

Sequence of human ether-à-go-go-related gene (hERG) potassium channel (Q12809 whole entry, looked up): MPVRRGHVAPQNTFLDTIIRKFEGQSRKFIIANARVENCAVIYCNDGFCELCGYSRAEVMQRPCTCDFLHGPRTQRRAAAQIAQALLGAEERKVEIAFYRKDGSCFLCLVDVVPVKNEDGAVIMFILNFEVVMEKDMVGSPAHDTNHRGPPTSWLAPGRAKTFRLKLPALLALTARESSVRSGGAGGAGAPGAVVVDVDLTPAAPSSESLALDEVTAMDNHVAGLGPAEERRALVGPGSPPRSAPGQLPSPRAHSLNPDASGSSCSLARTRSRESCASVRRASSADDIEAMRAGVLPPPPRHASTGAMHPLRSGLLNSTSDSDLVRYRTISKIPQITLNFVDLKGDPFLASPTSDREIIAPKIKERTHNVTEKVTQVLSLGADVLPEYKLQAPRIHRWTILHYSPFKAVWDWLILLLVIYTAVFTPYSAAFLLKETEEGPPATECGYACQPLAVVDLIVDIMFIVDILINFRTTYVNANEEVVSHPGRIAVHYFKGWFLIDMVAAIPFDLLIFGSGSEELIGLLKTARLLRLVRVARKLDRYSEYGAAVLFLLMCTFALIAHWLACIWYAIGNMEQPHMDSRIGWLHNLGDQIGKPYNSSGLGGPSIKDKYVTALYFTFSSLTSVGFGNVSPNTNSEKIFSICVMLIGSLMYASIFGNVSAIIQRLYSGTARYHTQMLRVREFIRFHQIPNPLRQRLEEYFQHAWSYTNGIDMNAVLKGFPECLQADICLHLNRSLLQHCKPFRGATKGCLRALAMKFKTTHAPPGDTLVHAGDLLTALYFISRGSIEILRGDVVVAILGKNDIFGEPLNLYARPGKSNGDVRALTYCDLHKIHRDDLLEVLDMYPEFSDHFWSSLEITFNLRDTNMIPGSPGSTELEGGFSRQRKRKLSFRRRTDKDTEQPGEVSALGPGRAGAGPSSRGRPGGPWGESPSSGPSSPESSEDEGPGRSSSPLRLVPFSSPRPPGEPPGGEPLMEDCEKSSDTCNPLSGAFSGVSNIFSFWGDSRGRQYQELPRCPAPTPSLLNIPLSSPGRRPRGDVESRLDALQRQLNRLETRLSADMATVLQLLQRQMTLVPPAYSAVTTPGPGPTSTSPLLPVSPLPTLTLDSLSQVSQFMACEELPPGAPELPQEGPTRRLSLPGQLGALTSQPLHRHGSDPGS

Compared with CSc1sc(C)cc1/C=N/O, COc1ccc(C(=O)c2c[nH]c(C(=O)N=CN(C)C)c2)cc1 is higher in “hERG current change (%, negative = inhibition) at 10uM” value: 6.46% for the first, 10.2% for the second.

First: NC(=O)c1nsc(C(=O)N(Cc2ccco2)C(C(=O)NCc2ccc(F)cc2)c2ccc(O)cc2)c1N (centres unmarked)
Second: C/C(=N\NC(=O)CNc1ccc(F)cc1)c1cc2ccccc2o1
The “hERG current change (%, negative = inhibition) at 10uM” value of the first is lower: -43.8% for the first, -26.6% for the second.

First: O=C(OC1CCOC1=O)c1ccc(CO)cc1 (centres unmarked)
Second: Cc1cc(=O)oc2cc(OCC(=O)OCC(=O)NC3CC3)ccc12
The “hERG current change (%, negative = inhibition) at 10uM” value of the first is higher: 27.4% for the first, 16.4% for the second.

Compared with CCCn1c2ccccc2c2cc(C(=O)O)ccc21, C=CCn1c(=O)c(C(=O)NCc2ccccc2)c(O)c2ccccc21 is higher in “hERG current change (%, negative = inhibition) at 10uM” value: 6.24% for the first, 15.4% for the second.

Compared with c1ccc(-c2csc(-c3ccc(-c4csnn4)cc3)n2)cc1, Cc1ccn2c(Nc3ccccc3)c(-c3ccccn3)nc2c1 is lower in “hERG current change (%, negative = inhibition) at 10uM” value: 17.6% for the first, -10.8% for the second.

Compared with CN1C(=O)c2ccccc2Sc2ccc(NC(=O)N3CCOCC3)cc21, O=C(c1ccc(NC2=NC3CS(=O)(=O)CC3S2)cc1)N1CCN(c2ccccc2)CC1 (centres unmarked) is higher in “hERG current change (%, negative = inhibition) at 10uM” value: -7.88% for the first, 20.7% for the second.

Compared with C=CCn1cc(C=C2C(=O)N(C)C(=O)N(C)C2=O)c2ccccc21, C=CCn1c(O)c(N=NC(=O)c2cccnc2)c2cc(Br)ccc21 is lower in “hERG current change (%, negative = inhibition) at 10uM” value: 23.9% for the first, -16.1% for the second.

Compared with CC(C)CC(=O)Nc1nc2c(c(=O)[nH]1)CCCC2, O=C(COc1ccc2c3c(c(=O)oc2c1)CCC3)NC1CCCCC1 is lower in “hERG current change (%, negative = inhibition) at 10uM” value: 17.9% for the first, 4.83% for the second.

Going from CN=C1CN(O)C(c2ccccc2)=c2cc(Cl)ccc2=N1 to Cc1cc(=O)oc2cc(OCC(=O)c3ccccc3)ccc12, the “hERG current change (%, negative = inhibition) at 10uM” value falls from 18.6% to 10.9%.

Compared with O=[N+]([O-])c1cccc(Cl)c1NCCNc1ncc(C(F)(F)F)cc1Cl, Cc1ccc(NC(=O)CSc2nnc(-c3ccoc3C)n2CCCN(C)C)cc1Cl is lower in “hERG current change (%, negative = inhibition) at 10uM” value: 15.6% for the first, -69.3% for the second.

First: Cc1ccc(S(=O)(=O)NC(C)(C)CN2CCCCC2)cc1
Second: Cc1cc(=O)oc2cc(OCC(=O)NC3CCCCC3)ccc12
The “hERG current change (%, negative = inhibition) at 10uM” value of the first is higher: 3.77% for the first, -60.7% for the second.

Compared with COc1ccc(C(=O)COc2ccc3c(C)cc(=O)oc3c2)cc1, COc1cccc(C(=O)COc2ccc3c(C)cc(=O)oc3c2)c1 is lower in “hERG current change (%, negative = inhibition) at 10uM” value: 11.1% for the first, -70.8% for the second.

Going from Cc1cc(=O)oc2cc(OCC(=O)NC3CC(C)(C)NC(C)(C)C3)ccc12 to Cc1cc(=O)oc2cc(OCC(=O)NC3CCCC3)ccc12, the “hERG current change (%, negative = inhibition) at 10uM” value falls from -34.2% to -67.2%.

First: Cc1cc(=O)oc2cc(OCC(=O)OC(C)C(=O)NC3CCCC3)ccc12 (centres unmarked)
Second: CCOc1cc(NC(=S)NCC(C)C)c(OCC)cc1NC(=O)c1cccs1
The “hERG current change (%, negative = inhibition) at 10uM” value of the first is lower: 2.63% for the first, 13.2% for the second.

Compared with O=C1NC2(CCCCC2)C(=O)N1/N=C/c1ccc(O)cc1O, CC1CCCCN1CCn1c(=S)[nH]c2cc3c(cc2c1=O)OCO3 (centres unmarked) is lower in “hERG current change (%, negative = inhibition) at 10uM” value: -16.7% for the first, -29% for the second.

First: Clc1ccc(-c2nc3cnccn3c2Nc2ccc3c(c2)OCO3)cc1
Second: Cc1ccc(-c2nc3cnccn3c2Nc2ccc3c(c2)OCO3)cc1
The “hERG current change (%, negative = inhibition) at 10uM” value of the first is higher: -18.4% for the first, -25.7% for the second.

Compared with Cc1ccc(Nc2c(-c3ccccn3)nc3cc(C)ccn23)cc1, Cc1ccn2c(Nc3ccc4c(c3)OCO4)c(-c3ccccn3)nc2c1 is lower in “hERG current change (%, negative = inhibition) at 10uM” value: -48.1% for the first, -67.4% for the second.

COc1ccc(-c2nc3cnccn3c2Nc2ccc3c(c2)OCO3)cc1 and Cc1ccc(-c2nc3cnccn3c2Nc2ccc3c(c2)OCO3)o1 are the same in “hERG current change (%, negative = inhibition) at 10uM” value: -52.7% for the first, -52.7% for the second.

First: Cc1ccc(Nc2c(-c3ccc(C)o3)nc3cnccn23)cc1
Second: Cc1ccc(-c2nc3cnccn3c2Nc2ccc3c(c2)OCCO3)o1
The “hERG current change (%, negative = inhibition) at 10uM” value of the first is higher: 4.98% for the first, -23.8% for the second.

Compared with Cc1occc1-c1nnc(SCC(=O)Nc2ccc3c(c2)OCO3)n1CC1CCCO1 (centres unmarked), COCCCn1c(SCC(=O)Nc2ccc3c(c2)OCCO3)nnc1-c1ccoc1C is lower in “hERG current change (%, negative = inhibition) at 10uM” value: -2.13% for the first, -5.98% for the second.

Going from CCN(CC)CCCn1c(SCC(=O)Nc2cccc(F)c2)nnc1-c1ccoc1C to CCCn1c(SCC(=O)Nc2cccc(C(=O)OCC)c2)nnc1-c1ccoc1C, the “hERG current change (%, negative = inhibition) at 10uM” value rises from -68.2% to -2.61%.

Compared with CCOC(=O)c1cccc(NC(=O)CSc2nnc(-c3ccoc3C)n2CCOC)c1, Cn1nc([N+](=O)[O-])nc1N1CCOCC1 is higher in “hERG current change (%, negative = inhibition) at 10uM” value: -19.7% for the first, 23.7% for the second.
